Nrf2 ARE act: qHTS of Nrf2 Activators; AREc32 ARE-luciferase reporter (MCF7-derived line), luminescence, 24 h; Potency, µM (titrated, usually from 46.1 µM), actives largely listed as activators; hit rate 0.31% among 410,000; further: nearly all actives have a fitted effect of over 65% in size
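Luminescent ARE reporter assay in AREc32_Fluc cells: overnight plating at 37 deg C, 24 hr compound incubation, Steady-Glo added, 30 min RT before reading.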
A549 viability: Nrf2 qHTS screen for inhibitors: counterscreen for cytotoxicity; AID 504648, 2011; Potency, µM (doses to about 46 µM), hits mostly inhibitors; hit rate 0.16% among 390,000; A549 ARE-Fluc cells, CellTiter-Fluor viability, 18-24 h
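A549 ARE_Fluc cells in 5% FBS OPTI-MEM were exposed to compounds in concentration-response for 18-24 h at 37 deg C. Viability was read by CellTiter-Fluor fluorescence (Ex 405/Em 525) after 30 min, before the luciferase read.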
ClpP mod: qHTS Assay for Activators of ClpP; hit rate 1.9% among 340,000; purified B. subtilis ClpP, FRET peptide cleavage, 20 min; Potency, µM (top dose mostly 57.5 µM); active means well fitted falling curve with a large enough effect; inconclusive means small, poorly fitted or top-dose-only effect; inactive means no such curve, though single readings can be large or run the other way; further: the source files actives as falling curves though it sought activators and does not explain the sign; nearly all actives have a fitted effect of over 65% in size
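Buffer: 100 mM Tris/HCl pH8, 100 mM KCl, 0.05% low protease BSA, 2.5% glycerol, 0.01% Tween-20. ClpP 10 microg/mL final; 20 min RT; delta FRET normalized to ADEP and DMSO controls.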
TCR activator: Activators of T cell receptors: qHTS campaign. primary human leukocytes, anti-CD3, IL-2 HTRF, 48 h. Potency, µM (titrated, usually from 9.22 µM), usual class: activators. 330,000 tested, under 10 active. AID 504894, 2011
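1) Mix primary human leukocytes, a-CD3 beads and compound. 2) Incubate 48 hr. 3) Add HTRF IL-2 reagents (a-IL-2-K, a-IL-2-d2).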
miR-21 reporter: qHTS Assay for Modulators of miRNAs and/orActivators of miR-21; 340,000 tested, under 10 active; HeLa miR-21 FLuc reporter, luciferase, 48 h; Potency, µM (highest dose often 38.3 µM), hits mostly activators;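 further: miR-21 action dims this reporter so a rising signal means less miR-21 action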
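HeLa cells stably expressing CMV-driven firefly luciferase with a downstream miR-21 binding sequence, endogenously expressing miR-21, were treated with titrations (up to about 40uM final) for 48 hours at 37 degree Celsius. Luciferase luminescence was read after lysis.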
Nrf2 inh: Nrf2 qHTS screen for inhibitors; A549 ARE-Fluc reporter, luciferase luminescence, 18-24 h; Potency, µM (series often up to 46 µM), usual class: inhibitors; hit rate 2.1% among 360,000; further: nearly all actives have a fitted effect of over 60% in size
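Nrf2 function is reported as luminescence of an ARE-controlled luciferase in A549 cells. Compounds were tested at several concentrations, and a CellTiter-Fluor read on the same wells flagged cytotoxicity.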
Each line names hits and unclear results; the compound was inactive in the other large screens. In the library only some 3.7% were active in any assay of this set; here they are far more common. Unless noted, the call rests on the fitted dose curve; in most records, active means well fitted curve in the direction sought with a large enough effect; inconclusive means small, poorly fitted or top-dose-only effect, or another doubt; inactive means no such curve, though single readings can be large; an effect the other way counts as inactive or inconclusive.

COc1ccc(Cc2nc3ccc(C(=O)NCCc4ncccc4C)cc3o2)cc1OC	none (no result: A549 viability, TCR activator, miR-21 reporter, Nrf2 inh)
COC(=O)C(C)Oc1ccc(-c2nccc(-c3cccs3)n2)cc1 (stereo unspecified)	none (no result: Nrf2 inh)
Cn1c2ccccc2c2ncn(CCCN3CCOCC3)c(=O)c21	ClpP mod 25µM, Nrf2 inh inconclusive
O=S(Cc1cc(Oc2ccccc2)nc(-c2ccccc2)n1)c1ccccc1 (stereo unspecified)	Nrf2 inh 10µM
CCSc1nn(CC(=O)Nc2cccc(Cl)c2)c(N)c1S(=O)(=O)c1ccc(OC)cc1	A549 viability inconclusive, Nrf2 inh 18µM (no result: TCR activator)
c1ccc(Cn2c(-c3ccccc3)c[n+]3c2SCCC3)cc1	Nrf2 inh 8.2µM (no result: ClpP mod)
CN(c1ccccc1)S(=O)(=O)c1cccc(C(=O)NC2CCCC2)c1	ClpP mod 32µM (no result: miR-21 reporter)
c1cc2ccc3ccc(-n4cnnn4)c4ccc(c1)c2c34	ClpP mod 28µM, Nrf2 inh inconclusive
O=C(N/N=C/c1ccccn1)c1cc(-c2ccc3ccccc3c2)n[nH]1	ClpP mod 22µM, Nrf2 inh inconclusive
COCc1ccc(C(=O)Nc2cccc(S(=O)(=O)N(C)c3ccccc3)c2)cc1	Nrf2 inh 18µM (no result: ClpP mod, miR-21 reporter)
CC1=C(C(=O)N2CCOCC2)C(c2ccc(O)cc2)NC(=S)N1 (stereo unspecified)	none
COc1ccc(NS(=O)(=O)c2ccc(N3CCCCC3)c(N)c2)cc1	Nrf2 inh 6.5µM (no result: miR-21 reporter)
C=CCNc1oc(-c2ccc(OCC)cc2)nc1C#N	ClpP mod 0.79µM (no result: TCR activator)
CC[C@H]1CCCCc2ccccc2[C@@H](C(=O)C[C@@H](O)CC(C)=O)OC1=O	none (no result: miR-21 reporter)
CN1CCN(/N=C/c2nc(-c3cccc([N+](=O)[O-])c3)n3ccccc23)CC1	none
Nc1nc2ncc(CNc3ccc(C(=O)NC(CCC(=O)O)C(=O)O)cc3)nc2c(=O)[nH]1 (stereo unspecified)	none (no result: Nrf2 ARE act, A549 viability, TCR activator, miR-21 reporter, Nrf2 inh)
Cc1cccc(NC(=O)CSc2nc3ccccc3c(=O)n2C)c1	Nrf2 inh 11.6µM (no result: ClpP mod)
O=C(Nc1cccs1)Nc1cccnc1Cl	Nrf2 ARE act 11µM (no result: ClpP mod)
CC(C)OC(=O)/C=C1\C[C@@H](c2ccccc2C(F)(F)F)O[C@@H](c2ccccc2C(F)(F)F)O1	none (no result: Nrf2 ARE act, A549 viability, TCR activator, miR-21 reporter, Nrf2 inh)
Cc1cccc(NS(=O)(=O)c2ccc(C)c(C(=O)NC3CCN(Cc4ccccc4)CC3)c2)c1	Nrf2 inh 8.2µM (no result: miR-21 reporter)
Cn1c(N)c(S(=O)(=O)c2ccc(Br)cc2)c2nc3ccccc3nc21	ClpP mod 14µM
CCCNC(=S)N1CCN(c2nc(-c3cccc(OC)c3)cs2)CC1	Nrf2 inh inconclusive (no result: TCR activator)
CC1=C(C(=O)N2CCOCC2)C(c2ccc(-c3ccccc3)cc2)NC(=S)N1 (stereo unspecified)	ClpP mod 28µM
Cc1csc2c(=O)sc(NC(=O)c3cccs3)nc12	Nrf2 ARE act 3.5µM, Nrf2 inh inconclusive (no result: ClpP mod)
CSc1cc2c(s1)c1cnn(Cc3ccccc3F)c(=O)c1n2C	none (no result: Nrf2 ARE act, ClpP mod, TCR activator, miR-21 reporter)
O=C(NCC1CCCO1)c1ccc([N+](=O)[O-])o1 (stereo unspecified)	Nrf2 ARE act 10µM
COc1ccc(NS(=O)(=O)c2ccc(N3CCCCC3)c(NC(=O)C(C)NC(N)=O)c2)cc1 (stereo unspecified)	none (no result: miR-21 reporter)
Oc1ccc(N2CCN(c3ncnc4sc(-c5ccccc5)cc34)CC2)cc1	Nrf2 inh 20.6µM (no result: ClpP mod)
CCSc1nn(CC(=O)Nc2cccc(CC)c2)c(N)c1S(=O)(=O)c1ccccc1	Nrf2 inh inconclusive (no result: TCR activator)
CC(OC(=O)c1ccc2c(c1)OCCO2)C(=O)NC1CCCCC1C (stereo unspecified)	Nrf2 inh 18µM (no result: ClpP mod, miR-21 reporter)
NC(=O)CC(NC(=O)Cc1ccc(Br)cc1)c1ccc(NC2CCCCCCC2)c([N+](=O)[O-])c1 (stereo unspecified)	A549 viability inconclusive, Nrf2 inh inconclusive (no result: miR-21 reporter)
Cc1ccc(S(=O)(=O)c2c(N)n(CCCO)c3nc4ccccc4nc23)cc1	none
Cc1ccccc1C(=O)NC1CCN(Cc2ccccc2)CC1	none (no result: ClpP mod)
CCOCCCNC(=S)N1CCN(c2nc(-c3ccc(F)cc3)cs2)CC1	Nrf2 inh 16µM
CN(c1ccccc1)S(=O)(=O)c1cccc(NC(=O)CSc2nncs2)c1	Nrf2 inh 21µM
COc1cc(C(=O)N/N=C(\C)c2ccccn2)cc(OC)c1OC	A549 viability inconclusive (no result: TCR activator)
Cc1ccccc1OCCn1cc(C=O)c2ccccc21	none (no result: TCR activator)
O=C(COc1ccccc1-c1nc(-c2ccccc2)no1)Nc1ccccc1[N+](=O)[O-]	Nrf2 inh 18µM (no result: TCR activator)
Cc1cccc(C(=O)Nc2ccc(N3CCC(N4CCCCC4)CC3)c(C(=O)O)c2)c1	none (no result: TCR activator, Nrf2 inh)
CCC(C)/C=C/C1=CC2=C(Cl)C(=O)C3(C)OC(=O)C(C(=O)C(C)C(C)O)C3C2=CO1 (stereo unspecified)	ClpP mod 22µM
CCCc1cc(C(=O)Nc2c(C)nn(Cc3c(Cl)cccc3Cl)c2C)no1	Nrf2 inh inconclusive (no result: TCR activator)
COc1ccc(C(=O)Nc2ccc(N3CCN(c4ccc(OC)cc4)CC3)c(C#N)c2)cc1	none (no result: Nrf2 inh)
CCOC1=C2CN(S(=O)(=O)c3ccc(C)cc3)[C@@H](c3ccccc3)C[C@H]2[C@H]2C(=O)N(c3ccccc3)C(=O)[C@H]2C1	none (no result: A549 viability, TCR activator, miR-21 reporter, Nrf2 inh)
COc1cc(/C=C(/C#N)c2nc(-c3cc4ccccc4oc3=O)cs2)ccc1O	none (no result: TCR activator)
Cc1ccc(Cn2cc(CN(C)C3CN(Cc4cn(Cc5ccc(C)cc5)nn4)S(=O)(=O)C3)nn2)cc1 (stereo unspecified)	none (no result: A549 viability, TCR activator, miR-21 reporter, Nrf2 inh)
Cc1c(C(=O)N2CCOCC2)c(S(=O)(=O)Nc2ccc(C(C)C)cc2)c(C)n1C	none
O=C1c2cccc(NCCNCCO)c2C(=O)c2cccc(NCCNCCO)c21	A549 viability 18.4µM, Nrf2 inh 10.3µM (no result: miR-21 reporter)
CCN(CC)CCCn1c2c(c(SCC(=O)Nc3ccc4c(c3)OCCO4)nc1=O)CCC2	none (no result: miR-21 reporter)
C/C(=N\NC(=O)c1nnn(-c2nonc2N)c1-c1ccccc1)c1ccccc1O	miR-21 reporter inconclusive, Nrf2 inh 4.6µM
Cc1ccc(-c2noc(CN(C3CCCCC3)S(=O)(=O)c3ccc(F)cc3)n2)cc1	none (no result: TCR activator)
N#C/C(=N\Nc1cccc(F)c1)C(=O)C1CC1	A549 viability inconclusive, Nrf2 inh 21µM
Cc1ccc(NC(=O)c2ccc(S(=O)(=O)NCc3ccco3)cc2)cc1	Nrf2 inh inconclusive (no result: ClpP mod)
COCCCn1c(C)nc2c(c1=O)c1nc3ccccc3nc1n2CCc1ccccc1	ClpP mod inconclusive, Nrf2 inh 8.2µM

Compound activity: PubChem BioAssay, National Center for Advancing Translational Sciences (NCATS)
